In all, about 1,400 compounds went through this assay and about 350 (25%) were called active. About 2% were inconclusive and are not listed. How the calls were made is not given here. Not all results are given here. Measured potencies and affinities stand elsewhere.

This experiment can be described thus: inhibitors of Clostridioides difficile proliferation – 4-point retest, confirmation (AID 1224921).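 Further: plate controls were DMSO wells for no effect and levofloxacin 16 µg/mL wells for full effect.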 As to conditions: Clostridioides difficile clinical isolate growth, OD600, 24 h, hits give low values; at 30 µM unless noted.
Consider `Cc1ccc(-c2ccc3c(c2)O[C@@H](CN(C)Cc2ccncc2)[C@@H](C)CN([C@H](C)CO)S3(=O)=O)cc1`, for which the max activity was -8.83% [at 8 µM] (inactive).

On to `C[C@H](CO)N1C[C@H](C)[C@H](CN(C)Cc2ccncc2)Oc2cc(C3=CCCCC3)ccc2S1(=O)=O`, for which the max activity is 33% (inactive).

Turning to `C[C@H]1CN([C@@H](C)CO)C(=O)c2ccccc2-c2ccccc2CO[C@H]1CN(C)Cc1cccc(O)c1`, the max activity is 7.55% (inactive).

Take `C[C@H]1CN([C@@H](C)CO)C(=O)c2ccccc2-c2ccccc2CO[C@H]1CN(C)C(=O)CCN(C)C`: the max activity was -12.8% [at 35 µM] (inactive).

`C/C=C/c1ccc2c(c1)O[C@H](CN(C)C(=O)Nc1ccc(C(F)(F)F)cc1)[C@@H](C)CN([C@@H](C)CO)S2(=O)=O`: the max activity is 32.5% [at 8 µM] (inactive).

On to `C[C@H]1CN([C@@H](C)CO)C(=O)c2cc(Br)cnc2O[C@@H]1CN(C)C(=O)c1ccccc1`, for which the max activity was -20% [at 8 µM] (inactive).

Take `COc1ccc(NC(=O)Nc2cccc3c2O[C@@H](CN(C)C(=O)NC2CCCCC2)[C@H](C)CN([C@@H](C)CO)C3=O)cc1`: the max activity was 10.1% (inactive).

Take `C[C@@H]1CN([C@@H](C)CO)S(=O)(=O)c2ccc(C#Cc3ccccc3F)cc2O[C@H]1CN(C)CC1CCOCC1`: the max activity is 35.2% (inactive).

In the case of `COc1ccccc1C#Cc1ccc2c(c1)O[C@@H](CN(C)Cc1cccnc1)[C@@H](C)CN([C@@H](C)CO)S2(=O)=O`, the max activity is 24.6% (inactive).

For `CC(C)NC(=O)N(C)C[C@H]1OCc2ccccc2-c2ccccc2C(=O)N([C@@H](C)CO)C[C@H]1C`, the max activity is -14.3% (inactive).

As to `COc1cccc(C(=O)Nc2ccc3c(c2)OC[C@@H](C)N(C(=O)C2CCCC2)C[C@H](C)[C@@H](OC)CN(C)C3=O)c1`, the max activity is -18.8% [at 8 µM] (inactive).

Take `CC(C)CC#Cc1ccc2c(c1)O[C@H](CN(C)Cc1ccncc1)[C@@H](C)CN([C@@H](C)CO)S2(=O)=O`: the max activity was 23.1% (inactive).

Regarding `C[C@H](CO)N1C[C@H](C)[C@H](CN(C)Cc2ccc3c(c2)OCO3)Oc2ncc(-c3cccc(F)c3)cc2C1=O`, the max activity was -9.89% [at 8 µM] (inactive).

Consider `N#C[C@H]1[C@H](c2ccc(-c3cccc(F)c3)cc2)[C@@H](CO)N1C(=O)NC1CCCC1`, for which the max activity was 28.5% (inactive).

As to `CCCC(=O)Nc1ccc2c(c1)C(=O)N(C)C[C@@H](OC)[C@@H](C)CN(Cc1ccccc1)[C@H](C)CO2`, the max activity was 9.23% (inactive).

Regarding `C[C@H]1CN([C@@H](C)CO)S(=O)(=O)c2ccc(C3=CCCCC3)cc2O[C@H]1CN(C)C(=O)c1ccncc1`, the max activity is 14.4% (inactive).

Source of the values: PubChem BioAssay AID1224921 (Broad Institute, 2016).
